The term inhibition denotes the change of the read-out against control, counted positive when it falls.

The whole screen tested about 290,000 compounds, of which about 570 (0.2%) were called active. About 1% were inconclusive and are not listed. Cut-off read from the data, not from the text of the source: active = inhibition mostly above about 51% (no sharp cut-off); inconclusive = no clear call, values can overlap the other calls; inactive = mostly below about 53%. The list comes from a sample in which actives are over-represented; it also holds similar structures and randomly drawn compounds.

Among the data in PubChem BioAssay AID2073 (Sanford-Burnham Center for Chemical Genomics, 2009) are inhibition values, retold here.

The target in this assay is Voltage-dependent N-type calcium channel subunit alpha-1B (Homo sapiens) (UniProt Q00975). Put plainly: inhibitors of Mint1-CaV2.2 protein interaction, biochemical, HTRF (AID 2073). To be noted: at 20 µM, stronger effect = higher value. (In general: TR-FRET usually uses a lanthanide donor and a delayed reading to cut background.)
Where [1] appears, read: measured here: average of repeat tests.

Chain of Voltage-dependent N-type calcium channel subunit alpha-1B (Homo sapiens) (Q00975 whole entry, looked up): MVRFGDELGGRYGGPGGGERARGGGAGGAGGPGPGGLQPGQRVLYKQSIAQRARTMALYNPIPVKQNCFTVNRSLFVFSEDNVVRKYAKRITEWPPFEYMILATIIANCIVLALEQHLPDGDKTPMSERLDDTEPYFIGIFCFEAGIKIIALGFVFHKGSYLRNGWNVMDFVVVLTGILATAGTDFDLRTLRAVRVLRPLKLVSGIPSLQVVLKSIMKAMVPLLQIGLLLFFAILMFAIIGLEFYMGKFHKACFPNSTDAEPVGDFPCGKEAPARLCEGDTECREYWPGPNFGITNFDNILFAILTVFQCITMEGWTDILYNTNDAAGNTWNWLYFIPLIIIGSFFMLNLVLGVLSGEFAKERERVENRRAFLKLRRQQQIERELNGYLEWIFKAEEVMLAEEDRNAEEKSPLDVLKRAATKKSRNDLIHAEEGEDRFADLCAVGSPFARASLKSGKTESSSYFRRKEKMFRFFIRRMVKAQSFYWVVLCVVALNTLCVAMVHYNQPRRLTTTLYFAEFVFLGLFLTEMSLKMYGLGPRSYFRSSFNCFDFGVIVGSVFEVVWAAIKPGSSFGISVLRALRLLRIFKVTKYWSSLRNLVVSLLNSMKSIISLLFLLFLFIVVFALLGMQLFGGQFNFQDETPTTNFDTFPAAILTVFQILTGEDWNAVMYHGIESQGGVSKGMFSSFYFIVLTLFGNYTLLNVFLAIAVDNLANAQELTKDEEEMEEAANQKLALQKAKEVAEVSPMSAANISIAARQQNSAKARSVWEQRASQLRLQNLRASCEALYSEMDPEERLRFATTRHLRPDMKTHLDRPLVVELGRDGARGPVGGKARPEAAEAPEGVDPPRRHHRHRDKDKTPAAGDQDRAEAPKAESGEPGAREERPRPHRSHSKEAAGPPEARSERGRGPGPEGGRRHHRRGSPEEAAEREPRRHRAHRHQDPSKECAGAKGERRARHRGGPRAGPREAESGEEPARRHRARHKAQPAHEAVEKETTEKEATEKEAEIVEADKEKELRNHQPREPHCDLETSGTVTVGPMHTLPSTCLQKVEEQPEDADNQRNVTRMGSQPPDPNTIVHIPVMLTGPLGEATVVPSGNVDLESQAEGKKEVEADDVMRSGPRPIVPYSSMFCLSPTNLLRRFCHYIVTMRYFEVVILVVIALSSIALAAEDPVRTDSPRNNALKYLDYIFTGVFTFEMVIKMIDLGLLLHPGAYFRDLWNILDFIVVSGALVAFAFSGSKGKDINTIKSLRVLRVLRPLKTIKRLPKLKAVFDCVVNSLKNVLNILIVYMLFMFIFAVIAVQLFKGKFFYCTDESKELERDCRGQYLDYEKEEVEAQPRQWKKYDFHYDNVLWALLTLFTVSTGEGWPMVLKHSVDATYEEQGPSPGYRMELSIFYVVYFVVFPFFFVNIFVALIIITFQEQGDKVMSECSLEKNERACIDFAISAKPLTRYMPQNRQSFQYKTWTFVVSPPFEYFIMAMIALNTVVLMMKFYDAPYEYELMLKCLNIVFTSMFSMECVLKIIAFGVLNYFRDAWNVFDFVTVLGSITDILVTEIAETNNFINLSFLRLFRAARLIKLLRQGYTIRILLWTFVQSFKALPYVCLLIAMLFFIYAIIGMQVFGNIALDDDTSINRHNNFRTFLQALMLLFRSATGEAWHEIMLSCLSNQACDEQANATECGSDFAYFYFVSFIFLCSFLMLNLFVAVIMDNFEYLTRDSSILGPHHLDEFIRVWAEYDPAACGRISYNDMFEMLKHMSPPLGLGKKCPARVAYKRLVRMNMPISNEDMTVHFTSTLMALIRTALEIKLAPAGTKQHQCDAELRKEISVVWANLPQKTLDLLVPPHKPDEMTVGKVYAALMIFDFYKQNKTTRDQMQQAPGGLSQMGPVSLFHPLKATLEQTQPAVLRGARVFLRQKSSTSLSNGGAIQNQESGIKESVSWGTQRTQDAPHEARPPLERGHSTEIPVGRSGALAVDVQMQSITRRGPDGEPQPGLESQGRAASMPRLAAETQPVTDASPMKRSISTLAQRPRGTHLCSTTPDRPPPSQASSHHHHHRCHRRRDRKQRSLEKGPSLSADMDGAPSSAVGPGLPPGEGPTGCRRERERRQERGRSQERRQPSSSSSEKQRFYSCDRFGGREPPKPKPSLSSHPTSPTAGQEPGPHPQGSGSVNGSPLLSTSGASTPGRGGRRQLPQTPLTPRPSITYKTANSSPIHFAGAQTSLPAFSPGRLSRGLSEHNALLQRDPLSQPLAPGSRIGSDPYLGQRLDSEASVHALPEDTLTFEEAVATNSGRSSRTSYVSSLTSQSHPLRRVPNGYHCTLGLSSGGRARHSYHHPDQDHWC

Consider `Cc1ccc(-n2ncc3c2CCCC3NC(=O)CCn2ccnc2C)cc1C` (stereo not drawn), for which the inhibition was -3.7% (inactive).

With `CCOC(=O)c1cc(NC(=O)CCC(=O)O)ccc1N1CCCCC1`, the inhibition is 19.3% (inactive).

On to `CCC1(C)Cc2nc3sc(C(=O)O)c(N)c3cc2CO1` (stereo not drawn), for which the inhibition was 23.8% (inactive).

As to `Cc1ccc(-c2nc3ccccc3o2)cc1NC(=O)c1ccc2c(c1)OCO2`, the inhibition was -1.5% (inactive).

`Cn1nc(C(F)(F)F)c(-c2ccc(Br)cc2)c1NC(=O)c1nccnc1C(=O)O`: the inhibition is 0.4% (inactive).

Turning to `O=C(Nc1nc(-c2cccnc2)cs1)c1ccc([N+](=O)[O-])cc1`, the inhibition is 19% (inactive).

`COc1cc(CNc2ccc3[nH]c(=O)[nH]c3c2)ccc1OCC(=O)NC(C)(C)C`: the inhibition was 43.9% (inactive).

For the molecule `Cc1cc(-c2ccc(S(=O)(=O)N(C)Cc3ccccc3)cc2)on1`, the inhibition is 9% (inactive).

Consider `COc1ccc(C2(C)NC(=O)N(CC(=O)Nc3ccc(S(=O)(=O)N4CCCC4)cc3)C2=O)cc1` (stereo not drawn), for which the inhibition is 4.9% (inactive).

As for `Nc1nonc1-n1nnc(C(=O)N/N=C/c2ccc(F)cc2)c1-c1cccs1`, the inhibition was 4.3% (inactive).

Take `Cc1ccc(N2CCN(C(=S)Nc3ccccc3C)CC2)cc1`: the inhibition was -9.9% (inactive).

Regarding `Cc1ccc(NS(=O)(=O)c2ccc(OCC(=O)N3CCOCC3)cc2)cc1`, the inhibition is -10.3% (inactive).

On to `COc1ccc(N2CCN(C(=O)c3ccc4c(=O)n5c(nc4c3)CCCCC5)CC2)cc1`, for which the inhibition is -6.5% (inactive).

In the case of `COCCCNC(=O)Cn1nnc(-c2ccc(NC(=O)c3ccc(F)cc3)cc2)n1`, the inhibition was 25.2% (inactive).

`CCCC(=O)N(Cc1cc(=O)[nH]c2ccccc12)c1ccc(C)cc1`: the inhibition is 14.9% (inactive).

Consider `CC1(C)Cc2nc3sc(C(=O)O)c(N)c3cc2CS1`, for which the inhibition was 54.6% (active).

In the case of `O=[N+]([O-])c1cccc(CSc2nnc3ccccn23)c1`, the inhibition was 13.5% (inactive).

On to `CSc1cccc(NC(=O)C2CCN(C(=O)c3ccccc3C)CC2)c1`, for which the inhibition was 3.1% (inactive).

As for `CCCn1c(C(C)Nc2nc(-c3ccc(Cl)c([N+](=O)[O-])c3)cs2)nc2cc(Cl)c(N3CCCCC3)cc21` (stereo not drawn), the inhibition was 21% (inactive).

Regarding `Cc1ccccc1OCC(=O)OC(C(=O)c1ccccc1)c1ccccc1` (stereo not drawn), the inhibition was 12.2% (inactive).

In the case of `O=[N+]([O-])c1ccc(/C=N\NS(=O)(=O)c2ccc(F)cc2)o1`, the inhibition was -7% (inactive).

As to `CCS(=O)(=O)N1CCCC(C(=O)N2CCc3ccccc3C2)C1` (stereo not drawn), the inhibition was 0% (inactive).

Turning to `CC(C)(C)C1CCC(=NNC(=O)C(=O)NC2CCCCC2)CC1` (stereo not drawn), the inhibition is 2.1% (inactive).

`COc1cc(C2Nc3cccc4cccc(c34)N2)cc(OC)c1OC(C)=O`: the inhibition was 77.3% (active).

For the molecule `Clc1ccc(-n2nnnc2SCc2cn3ccccc3n2)cc1`, the inhibition is -7.5% (inactive).

For `COc1ccccc1C(=O)OCC(=O)NC1CCCC1`, the inhibition is 16.7% (inactive).

Turning to `CCCCN(C)C(=O)CSc1nc(NCc2ccc(OC)cc2)c2ccccc2n1`, the inhibition is -1% (inactive).

In the case of `CC1CN(S(=O)(=O)c2ccccc2)C(C)CN1S(=O)(=O)c1ccccc1` (stereo not drawn), the inhibition was 2.3% (inactive).

`CCn1c(SCC(=O)Nc2cc(C)on2)nnc1-c1ccc(S(=O)(=O)N2CCCC2)cc1`: the inhibition was 0.3% (inactive).

Turning to `COc1cc(/C=C(/C#N)c2nc(-c3cc4ccccc4oc3=O)cs2)cc([N+](=O)[O-])c1O`, the inhibition is 80.7% (active).

For `Cc1cc(C)cc(C(N)=Nc2cccc(C#N)c2)c1`, the inhibition was 4.9% (inactive).

`O=C(O)c1cc(NCc2cccs2)ccc1N1CCOCC1`: the inhibition was 9.9% (inactive).

`CCOC(=O)C1CCN(C(=O)Nc2ccc3nc(C)c(C)nc3c2)CC1`: the inhibition is 36% (inactive).

With `Oc1ccc(Br)cc1CNc1cnc2ccccc2c1`, the inhibition was 13.6% (inactive).

In the case of `CCCCCCc1ccc(N2C[C@H](CCCCC)[C@@H](CC(=O)NCc3ccc(OC)cc3)C2=O)cc1`, the inhibition was 10.1% (inactive).

In the case of `COc1ccccc1-c1nnc(SCC(=O)NCc2cccs2)n1N`, the inhibition was -0.4% (inactive).

As to `COc1ccc(Nc2nc(-c3c(C)nc4ncccn34)cs2)cc1`, the inhibition was 55.6% (active).

For `Cc1cc2oc(=O)cc(CN3CCCCC3C)c2cc1C` (stereo not drawn), the inhibition is 2.6% (inactive).

In the case of `Clc1cccc(Cl)c1CNc1ccc(N2CCCC2)cc1`, the inhibition was 31.8% (inactive).

Turning to `NNC(=O)c1cc(O)c(O)c(O)c1`, the inhibition was 63.1% (active).

Regarding `O=c1c2c3n(c(=O)nc2[nH]n1-c1ccccc1)CCCCC3`, the inhibition was 1.1% (inactive).

In the case of `Cc1ccc(S(=O)(=O)N2CCN(C(=O)c3ccc(Cl)nc3)CC2)cc1`, the inhibition was 3% (inactive).

Regarding `NNC(=O)c1cccc(O)c1`, the inhibition was 19.5% (inactive).

For the molecule `CCOC(=O)c1ccc(N2C(=O)c3n[nH]c(C)c3C2c2ccco2)cc1` (stereo not drawn), the inhibition was -2.1% (inactive).

Turning to `CC(C(=O)O)N1C(=O)/C(=C/C=C/c2ccco2)SC1=S` (stereo not drawn), the inhibition was 77.7% (active).

`CCn1cc(C(=O)Nc2ccc(F)c(F)c2)cn1`: the inhibition is 8.5% (inactive).

As for `NC1=NC[C@@H](Cc2ccc(O)cc2)N1CCc1cccc(F)c1`, the inhibition is 16.7% (inactive).

On to `CCC(C)(C)n1nnnc1C(c1ccc(Cl)cc1)N1CCN(C)CC1` (stereo not drawn), for which the inhibition is -3.8% (inactive).

Consider `CCOC(=O)N1CCC(C(=O)NNC(=O)c2ccc(Cl)cc2Cl)CC1`, for which the inhibition is 6.9% (inactive).

On to `Cc1cc(C)c(NC(=O)CSc2nc3ccc(N4C(=O)c5ccccc5C4=O)cc3s2)c(C)c1`, for which the inhibition is 55.2% (active).

On to `Cc1ccc(C)c(NC(=O)CSc2nc3ccc(N4C(=O)c5ccccc5C4=O)cc3s2)c1`, for which the inhibition was -0.7% (inactive).

For `CCCCc1ccc(-c2csc(/C(C#N)=C/c3ccco3)n2)cc1`, the inhibition was 49.9% (inactive).

As to `Cc1cc(C)c(C#N)c(Nc2ccccc2Cl)n1`, the inhibition is 5.7% (inactive).

`O=C(/C=C/c1ccccc1)N1CCN(S(=O)(=O)c2ccc(F)cc2)CC1`: the inhibition is -4.1% (inactive).

Consider `CCCN1C2=NCCN2c2ccccc21`, for which the inhibition is 2.5% (inactive).

Turning to `CCOC(=O)C1C(=O)NC(SC)=C(C#N)C1c1ccccc1F` (stereo not drawn), the inhibition is -5.1% (inactive).

Take `Cc1cc(C)c2nc(-c3ccccn3)cc(C(=O)Nc3ccc(S(=O)(=O)Nc4onc(C)c4C)cc3)c2c1`: the inhibition was 51% (active). The inhibition under setting [1] stood at 52.5%.

Take `Nc1c(C(=O)Nc2ccccc2)sc2nc3c(c(-c4ccco4)c12)CCC3`: the inhibition is 29.5% (inactive).

Regarding `CCOC(=O)CNC(=O)c1cc(-c2ccc3c(c2)OCCO3)oc1C`, the inhibition is 10.9% (inactive).

In the case of `CC(NCC(O)c1ccc([N+](=O)[O-])cc1)C12CC3CC(CC(C3)C1)C2` (stereo not drawn), the inhibition is 0.6% (inactive).

As for `CCCCCCC(=O)N(O)C1CC(=O)N(c2ccccc2)C1=O` (stereo not drawn), the inhibition is 65.6% (active).

Consider `O=C1OC(c2ccc(F)cc2)=C/C1=C\c1ccc([N+](=O)[O-])o1`, for which the inhibition was 73% (active).

As for `CC(=O)NNC(=O)c1sc(=S)n2c1[nH]c(=O)c1sccc12`, the inhibition was 46.1% (inactive).

Turning to `O=[N+]([O-])c1ccc(Nc2nc(NCCO)nc(N3CCCC3)n2)cc1`, the inhibition was 5.1% (inactive).

As to `N#CC1=C2SCN(Cc3ccccc3)CN2C(=O)CC1c1ccccc1F` (stereo not drawn), the inhibition is 85.9% (inactive). Moreover, the inhibition under setting [1] stood at 29.1%.

Turning to `COc1ccc(C2CC(=O)N3CN(c4ccc(C)c(Cl)c4)CSC3=C2C#N)cc1` (stereo not drawn), the inhibition was 80.8% (inactive). Further, the inhibition under setting [1] worked out at 11.1%.

On to `CCn1cc(C(=O)O)c(=O)c2cc(F)c(N3CCN(C(=S)NC(=O)c4ccccc4)CC3)cc21`, for which the inhibition is -5.6% (inactive).

For the molecule `Cc1cc(Cl)ccc1N=C1N=C(N)c2ccccc21`, the inhibition was -3.2% (inactive).

For `NCCOc1ccc(C2CCCCC2)cc1`, the inhibition was -11.4% (inactive).

On to `Nn1cnnc1N/N=C\c1ccc(-c2ccccc2[N+](=O)[O-])o1`, for which the inhibition was 62% (active).

Regarding `COc1ccc(CCc2nnc(CCC(=O)NCc3ccc4ncccc4c3)o2)cc1`, the inhibition was -2.5% (inactive).

On to `COC(=O)c1c(NC(=O)COC(=O)c2ccc(NC(=O)CC#N)cc2)sc2c1CCCCC2`, for which the inhibition is 78.4% (active).

On to `O=C1NN(c2cccc(Br)c2)C(=O)/C1=C/c1ccc(-c2cc([N+](=O)[O-])ccc2O)o1`, for which the inhibition was 61.4% (active).

Regarding `Cc1ccc(/C=C2\SC(=S)N(/N=C/c3cc([N+](=O)[O-])ccc3O)C2=O)o1`, the inhibition was 73.2% (active).

In the case of `CC(=O)c1cccc(Nc2nc(-c3ccccc3)cs2)c1`, the inhibition is 0.5% (inactive).

For the molecule `COc1ccc(C(=O)/C=C/C(=O)N(CC(=O)NC2CCCCC2)Cc2ccccc2)c(O)c1`, the inhibition is 64.1% (active).

`CC1CC(C)CN(C(=O)c2ccc3c(c2NCCO)C(=O)c2ccccc2C3=O)C1` (stereo not drawn): the inhibition was 59% (active).

Regarding `Cc1ccc2c(CN3CCN(Cc4ccccc4)CC3)cc(=O)oc2c1C`, the inhibition was 6.6% (inactive).

Consider `Cc1cc(C)c2nc(-c3ccccn3)cc(C(=O)Nc3ccc(S(=O)(=O)Nc4cc(C)on4)cc3)c2c1`, for which the inhibition was 39.7% (inactive).

In the case of `CCCN1Cc2cccc(C(=O)NC(CC(=O)OCC)c3ccc(OC(C)C)cc3)c2C1=O` (stereo not drawn), the inhibition is -3.9% (inactive).

`O=C(Nc1ccc(C2=NCCN2)cc1)c1ccc(Cl)c(C(=O)Nc2ccc(C3=NCCN3)cc2)c1`: the inhibition was 36.8% (inactive).

As for `CS(=O)(=O)Nc1cccc2[nH]ncc12`, the inhibition is 6.1% (inactive).

`CCc1cccc(C)c1NC(=O)CSc1nc2ccc(N3C(=O)c4ccccc4C3=O)cc2s1`: the inhibition was 17.8% (inactive).

Regarding `CCCCP(=O)(CCCC)Cc1ccccc1`, the inhibition was -0.8% (inactive).

As to `O=c1[nH]c(SCc2n[nH]c(=S)n2-c2ccccc2)nc2sc3c(c12)CCC3`, the inhibition was 17.3% (inactive).

With `CCOc1ccc(/C=c2\sc3nc(-c4ccco4)nn3c2=O)cc1OCC`, the inhibition was 31.7% (inactive).

As for `COc1ccc(C2CC(=O)N3CN(Cc4ccco4)CSC3=C2C#N)cc1` (stereo not drawn), the inhibition was 76.3% (inactive). The inhibition under setting [1] came out at 19.2%.

Consider `O=C1NC(=Nc2ccccc2)/C(=C/c2ccco2)S1`, for which the inhibition was 24.1% (inactive).

As to `Cc1ccc2c(COC(=O)c3ccc(NC(=O)CC#N)cc3)cc(=O)oc2c1C`, the inhibition was 57.8% (inactive). Also, the inhibition under setting [1] was determined as 36.4%.

With `CNC(=S)N1CCN=C1Nc1nc(C)cc(C)n1`, the inhibition was 3.5% (inactive).

For `CCOC(=O)c1cc2c(=O)n3ccccc3nc2n(Cc2ccco2)c1=NC(=O)c1ccccc1OC`, the inhibition is 10.2% (inactive).

For the molecule `Cc1[nH]cnc1C(=O)N/N=C/c1ccc([N+](=O)[O-])s1`, the inhibition is -7.6% (inactive).

Regarding `CC(=O)C1(C)OC(N)=C(C#N)C(c2ccccc2)C1(C#N)C#N` (stereo not drawn), the inhibition is 48% (inactive).
